Screening data as filed in PubChem.
An excerpt weighted towards active compounds, which were near 4.7% of everything screened.
tim10-1 inh = tim10-1 yeast growth inhibition. S. cerevisiae tim10-1 ts strain growth, BacTiter-Glo, 24 h. inhibition, % at 20 µM. 2.2% of 330,000 active;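 active = inhibition of at least 40%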;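 also: mutant grown at 25 °C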
PfHsp90 yeast 2 = reduces growth (ATP signal) of yeast expressing P. falciparum Hsp90 | 0.32% of 310,000 active | S. cerevisiae expressing PfHsp90, BacTiter-Glo ATP, 48 h; yeast lacking PDR1 and PDR3 efflux regulators | inhibition, % at 9.4 µM;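 active = every replicate shows inhibition above about 80%, whatever the replicate mean, limit read from the data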
SKKanGAS inh = inhibitors of SKKanGAS S. pyogenes growth in kanamycin (SK-promoter or general growth effect); BacTiter-Glo, 6 h; inhibition, % at 7.5 µM; 1.3% of 300,000 active; AID 1662;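 active = mean replicate score, as percent of positive control median, at least 50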;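 also: strain carries kanamycin resistance gene driven by streptokinase promoter and grows in 40 µg/ml kanamycin; loss of luminescence reflects streptokinase promoter inhibition or plain growth inhibition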
tim23-1 inh = inhibits growth of tim23-1 mutant yeast | S. cerevisiae tim23-1 growth, BacTiter-Glo luminescence, 24 h | inhibition, % at 20 µM | 1.3% of 330,000 active;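 active = growth inhibition of the mutant yeast at or above 50%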;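 also: temperature-sensitive mutant grown at 25 °C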
EBI2 block = blocks human EBI2 receptor beta-arrestin signaling; inhibition, % at 5 µM; 0.81% of 360,000 active; EBI2 beta-arrestin recruitment, luminescence, 7a,25-OHC stimulated; in the data active = inhibition above about 38%;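 also: enzyme fragment complementation signal reports receptor beta-arrestin coupling in cells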
Target sequence (P32249 whole entry, looked up, the tested form may be a part): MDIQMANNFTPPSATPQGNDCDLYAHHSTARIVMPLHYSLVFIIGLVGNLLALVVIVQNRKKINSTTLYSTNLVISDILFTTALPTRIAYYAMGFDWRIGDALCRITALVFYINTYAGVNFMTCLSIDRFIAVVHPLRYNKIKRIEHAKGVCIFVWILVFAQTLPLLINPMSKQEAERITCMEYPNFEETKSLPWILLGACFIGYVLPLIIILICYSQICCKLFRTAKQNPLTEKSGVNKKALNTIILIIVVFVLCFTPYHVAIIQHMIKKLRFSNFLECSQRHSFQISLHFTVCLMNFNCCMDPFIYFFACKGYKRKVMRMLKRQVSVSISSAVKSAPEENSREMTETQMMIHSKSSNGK
TIM10 inh = inhibits growth of TIM10 yeast strain; S. cerevisiae TIM10 strain growth, BacTiter-Glo luminescence, 24 h; inhibition, % at 10 µM; 1.4% of 330,000 active; AID 463195;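 active = inhibition of 40% or more at the single tested concentration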;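 also: wild-type TIM10 isogenic control strain grown at permissive 25 °C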
tim10-1 conf = confirmation of tim10-1 mutant yeast growth inhibitors; S. cerevisiae tim10-1 ts strain growth, BacTiter-Glo, 24 h; shares compounds with tim10-1 inh; 56% of 7,400 active; inhibition, % at 20 µM;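 active = inhibition of yeast growth at or above a set limit in either of two repeat tests at 20 µM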;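 also: tim10-1 mutant grown at permissive 25 °C to find synthetic lethal compounds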
Of the large screens only hits and unclear results are named; the others gave an inactive call (follow-up assays come after a bar, where shown).

O=C(NCCNC(=O)c1cc(OCC(F)(F)F)ccc1OCC(F)(F)F)Nc1cccc(C(F)(F)F)c1	none (no result: PfHsp90 yeast 2)
COc1ccc(-n2c(C)nc3c(cnn3-c3ccc(Cl)cc3)c2=O)cc1	tim10-1 inh 40.9 | tim10-1 conf inactive
COc1ccc(S(=O)(=O)n2cccc2)cc1	none (no result: PfHsp90 yeast 2)
COc1cc(OC)c(NC(=O)c2sc3ncn(CC(=O)N4CCOCC4)c(=O)c3c2C)cc1Cl	none
Oc1ccc(CN2CCCCC2)c2cccnc12	none
C[C@H](NC(=O)c1[nH]cnc1C(=O)Nc1ccc(CNC(=O)OC(C)(C)C)cc1)C(=O)OC(C)(C)C	none
C=C1CCC[C@]2(C)C[C@H]3OC(=O)C(CNCC(C)C)[C@H]3CC12 (some centres undefined)	tim10-1 inh 42 | tim10-1 conf 36
Oc1ccc(-c2n[nH]c(=S)n2Cc2ccccc2)cc1	none
O=C(O)c1ccccc1-c1nc2ccccc2[nH]1	none
COc1ccc([N+](=O)[O-])cc1NCc1ccccc1C	none
O=C(NC(=S)NCCC1=CCCCC1)c1cncc(Br)c1	tim10-1 inh 42.1 | tim10-1 conf inactive
COc1cccc(OC)c1-c1nn2c(-c3ccco3)nnc2s1	tim10-1 inh 45 | tim10-1 conf 31
CC1(c2ccc(Cl)cc2)NC(=O)N(CN2CCOCC2)C1=O (centres undefined)	none
COc1ccc(NCc2nc3ccccc3n2CCOc2ccc(C)cc2)cc1	tim10-1 inh 49.6 | tim10-1 conf inactive
O=C(c1ccco1)N1CCN(c2ccc(F)cc2)CC1	none
CC1CCN(c2ccccc2NC(=O)c2ccc(F)cc2)CC1	none
CCOC(=O)C1=NN(C(=O)Cc2ccccc2)C(O)(c2ccc(Cl)cc2)C1 (centres undefined)	tim10-1 inh 42 | tim10-1 conf 32
CC(=O)Nc1ccc(-n2nnnc2SCC(=O)Nc2cccc(NC(=O)c3ccco3)c2)cc1	none
[O-][n+]1c(/C=C/c2ccccc2)ccc2ccccc21	tim10-1 inh 49.0 | tim10-1 conf inactive
Cc1c(C(=O)N2CCNCC2)oc2ccccc12	none
CCc1ccc(Nc2n[n+](-c3ccccc3)c(/C=C/c3ccccc3)s2)cc1	tim10-1 inh 42.7 (no result: PfHsp90 yeast 2, EBI2 block) | tim10-1 conf inactive
O=C(Cn1c(=O)c2cccn2c2cccnc21)N1CCN(c2ccc(Cl)cc2)CC1	tim10-1 inh 43 | tim10-1 conf inactive
CCCCN(C(=O)c1cccc2c(=O)c(C)c(-c3ccccc3)oc12)c1ccccc1	none (no result: tim10-1 inh, tim23-1 inh, TIM10 inh)
COCCN(C(=O)CSc1nnc(-c2ccccc2F)o1)c1c(N)n(Cc2ccccc2)c(=O)[nH]c1=O	none (no result: tim10-1 inh, PfHsp90 yeast 2, SKKanGAS inh, tim23-1 inh, TIM10 inh)
COC(=O)C1=C(C)NC(C)=C(C(=O)O[C@@H]2CCCN(Cc3ccccc3)C2)[C@@H]1c1cccc([N+](=O)[O-])c1	tim10-1 inh 45 | tim10-1 conf inactive
COc1ccc(S(=O)(=O)N[C@@H](C)C(=O)OCC(=O)Nc2cc3oc4ccccc4c3cc2OC)cc1	SKKanGAS inh 80
Cc1ccc(S(=O)(=O)N2CCOC23CCN(C(=O)C(=O)NCc2ccccc2)CC3)cc1	none
Brc1ccc(-c2nnc3sc(CN4CCc5ccccc5C4)cn23)cc1	none (no result: tim10-1 inh, SKKanGAS inh, tim23-1 inh, TIM10 inh)
O=C(O)COc1ccccc1C(Nc1cccnc1)c1cc(Cl)c2cccnc2c1O (centres undefined)	none
CCc1noc(C)c1C(=O)OCC(=O)NCc1ccccc1	none (no result: SKKanGAS inh)
COc1ccc(/C=N/NC(=O)COc2ccccc2-c2ccccc2)cc1	tim10-1 inh 45.0 | tim10-1 conf inactive
CCC(C)Oc1nc(C)cc(C)c1S(=O)(=O)c1ccccc1C (centres undefined)	tim10-1 inh 44 | tim10-1 conf inactive
C[C@@H]1CCCCO[C@H](CN(C)S(=O)(=O)c2ccccc2)[C@@H](C)CN([C@H](C)CO)C(=O)c2cc(NC(=O)Cc3ccccc3)ccc2O1	none (no result: tim10-1 inh, PfHsp90 yeast 2, SKKanGAS inh, tim23-1 inh, TIM10 inh)
CCN1CCc2c(sc(NC(=O)c3ccc(S(=O)(=O)N4CCCC4)cc3)c2C(=O)NC)C1	SKKanGAS inh 50.5
O=C(NCCc1ccccc1F)C1CC(=O)N(c2ccc3c(c2)OCCO3)C1 (centres undefined)	none (no result: tim10-1 inh, PfHsp90 yeast 2, SKKanGAS inh, tim23-1 inh, TIM10 inh)
COc1ccc(CCNC(=O)Nc2cccs2)c(OC)c1	tim10-1 inh 41 | tim10-1 conf 36
Oc1ccccc1/C=N/Nc1nccnc1Cl	tim10-1 inh 55 (no result: PfHsp90 yeast 2) | tim10-1 conf inactive
CCCC(=O)NC(c1cccc([N+](=O)[O-])c1)c1ccc2cccnc2c1O (centres undefined)	none (no result: tim10-1 inh, PfHsp90 yeast 2, SKKanGAS inh, tim23-1 inh, TIM10 inh)
O=C1C=CCC(/C=C/c2ccccc2)O1 (centres undefined)	tim10-1 inh 54.8 (no result: PfHsp90 yeast 2, EBI2 block) | tim10-1 conf inactive
Oc1ccccc1CNc1ccc(OC(F)(F)F)cc1	tim10-1 inh 42 | tim10-1 conf inactive
c1ccc(-c2cc3n(c2)CCc2ccccc2-3)cc1	tim10-1 inh 41.8 | tim10-1 conf inactive
Cc1cc2c(SCC(=O)NC3CCCC3)ncnc2s1	none
CC1=C(C(=O)N(C(C)C)C(C)C)CC(CC(=O)NCc2cccc3ccccc23)C(=O)N1CCC1=CCCCC1 (centres undefined)	none (no result: tim10-1 inh, PfHsp90 yeast 2, SKKanGAS inh, tim23-1 inh, TIM10 inh)
COc1ccc(Cl)cc1NC(=O)CSc1nc(C)cc(C)n1	tim10-1 inh 40.8 | tim10-1 conf inactive
CN(C)S(=O)(=O)Oc1ccc(C(=O)Nc2cccc(C(F)(F)F)c2)cc1	none
CC(NC(=O)Cc1ccc(S(=O)(=O)N2CCOCC2)s1)c1ccc(Br)cc1 (centres undefined)	none (no result: tim10-1 inh, SKKanGAS inh, tim23-1 inh, TIM10 inh)
CC(C)(C)c1ccc(-c2n[nH]c(=S)n2Cc2ccccc2)cc1	tim10-1 inh 45 | tim10-1 conf 38
CC(=C/c1ccccc1)/C=N/n1c(-c2ccncc2)n[nH]c1=S	tim10-1 inh 40.4 | tim10-1 conf 38.0
O=S(=O)(c1ccc(N2CCC(c3ccc(Cl)cc3)=N2)cc1)N(CCO)CCO	tim10-1 inh 55 | tim10-1 conf 48
CCCCn1nc(C(=O)NNC(=O)c2ccncc2)c2ccccc2c1=O	none
CN(C)CCCN(C(=O)c1ccc(S(=O)(=O)N2CCc3ccccc32)cc1)c1nc2ccc(F)cc2s1	none | tim10-1 conf inactive
Nc1ccccc1-c1nnc(-c2ccc(-c3ccccc3)cc2)o1	tim10-1 inh 47 (no result: PfHsp90 yeast 2) | tim10-1 conf inactive
Cc1ccc(CN2CCSc3ccc(C(=O)NCC4CCCO4)cc32)cc1 (centres undefined)	tim10-1 inh 41 | tim10-1 conf inactive
C#CCOCCOCCOCCNc1nc(N2CCOCC2)nc(N2CCN(C(=O)Cn3cc(CCCCN)nn3)CC2)n1	none (no result: tim10-1 inh, SKKanGAS inh, tim23-1 inh, TIM10 inh)
O=S(=O)(c1ccc(N2CCOCC2)c(Cl)c1)N1CCOCC1	none
CCCc1nc2ccccc2c(=O)n1/N=C/c1c(C)[nH]n(-c2ccc(C)cc2)c1=O	SKKanGAS inh 96.6
CC(C)Sc1oc(-c2ccco2)nc1S(=O)(=O)c1ccccc1	tim10-1 inh 41 | tim10-1 conf inactive
O=C(NCc1ccccn1)Nc1cc(Cl)cc(Cl)c1	SKKanGAS inh 77
